Laboratory results published in PubChem BioAssay (Tox21).
Inconclusive results are not listed. Activity calls are given as the source filed them. Unless noted, calls come from the whole dose curve; as a rule, active = well fitted curve in the direction sought with a large enough effect in the repeat runs; inconclusive = weak or mixed curves; inactive = no such curve, though single readings can be large; an effect the other way counts as inactive or inconclusive.

Assays:
[1] = qHTS assay for small molecules that induce genotoxicity in human embryonic kidney cells expressing luciferase-tagged ATAD5 (AID 651632); note: nearly all actives have a fitted effect of over 15% in size; note: potency is the fitted concentration of half-maximal effect
How it was run: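 HEK293T cells carrying a luciferase reporter tagged to ATAD5 were exposed to compound or DMSO vehicle for 16 hr at 37C, 5% CO2. Amplite was added, and after 30 min at room temperature luciferase activity was read as a marker of ATAD5 induction.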

[2] = qHTS assay for small molecules that induce genotoxicity in human embryonic kidney cells expressing luciferase-tagged ATAD5 - cell viability (AID 651634; calls by dose curve; note: nearly all actives have a fitted effect of over 25% in size; note: potency is the fitted concentration of half-maximal effect)
How it was run: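 HEK293T cells expressing luciferase-tagged ATAD5 were exposed to compound or DMSO for 15.5 hr at 37C, 5% CO2. Viability was then read as live-cell protease activity by CellTiter-Fluor fluorescence after 30 min at 37C.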

[3] = qHTS assay to test for compound auto fluorescence at 535 nm (green) in HepG2 cells (AID 720675)
[4] = qHTS assay to test for compound auto fluorescence at 590 nm (red) in HEK293 cells (AID 720679)
How it was run: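 Using HEK293 cells at 2,000 per well, the screen added 23 nL of each compound after cell attachment and incubated overnight (37C, 5% CO2). The plate reader then captured red-label fluorescence, Ex/Em 540/590nm.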

[5] = qHTS assay to test for compound auto fluorescence at 535 nm (green) in HEK293 cells (AID 720680)
[6] = qHTS assay to test for compound auto fluorescence at 460 nm (blue) in HEK293 cell free culture (AID 720681)
How it was run: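 Test compounds were pinned into cell-free culture medium (DMEM with 10% FBS) and fluorescence was read directly at Ex/Em 405/460 nm. Signals were expressed as fluorescence equivalents of triamterene, with DMSO vehicle as control.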

[7] = qHTS assay to test for compound auto fluorescence at 535 nm (green) in HEK293 cell free culture (AID 720682)
How it was run: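 Using fluorescein as calibrant, autofluorescence was quantified at 485/535 nm in cell-free DMEM containing 10% FBS after pintool addition of compound or vehicle.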

[8] = qHTS assay to test for compound auto fluorescence at 590 nm (red) in HepG2 cell free culture (AID 720684)
How it was run: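 Red fluorescence (540 nm excitation, 590 nm emission) was measured after compound transfer into cell-free MEM supplemented with 10% FBS. Values are equivalencies against Rose Bengal sodium.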

[9] = qHTS assay to test for compound auto fluorescence at 460 nm (blue) in HepG2 cell free culture (AID 720685)
How it was run: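 Compound (23 nL) or DMSO pinned into cell-free MEM with 10% FBS; blue fluorescence read at 405/460 nm excitation/emission, expressed as auto-fluorescence equivalency to triamterene.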

[10] = qHTS assay to test for compound auto fluorescence at 535 nm (green) in HepG2 cell free culture (AID 720686)
[11] = qHTS assay to test for compound auto fluorescence at 460 nm (blue) in HepG2 cells (AID 720687)
How it was run: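 Cells (2,000/well in MEM with 10% FBS) attached overnight at 37 C, then were exposed to compound or DMSO for 1 hr at 37 C, 5% CO2. Fluorescence read at Ex/Em 405/460 nm, expressed as triamterene-equivalent signal.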

[12] = qHTS assay for identifying genotoxic compounds that show differential cytotoxicity against isogenic chicken DT40 cell lines with known DNA damage response pathways - Rad54/Ku70 mutant cell line (AID 743015); note: nearly all actives have a fitted effect of over 60% in size; note: potency is the fitted concentration of half-maximal effect
[13] = qHTS assay to identify small molecule antagonists of the thyroid receptor (TR) signaling pathway - cell viability counter screen (AID 743064); note: nearly all actives have a fitted effect of over 50% in size; note: potency is the fitted concentration of half-maximal effect
How it was run: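 Counter screen for cytotoxicity: compound plus T3 (1 nM final) on GH3.TRE-Luc cells, 23.5 h at 37 °C, then fluorescence viability readout with CellTiter-Fluor.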

[14] = system: thyroid hormone receptor (rat, GH3 cells); test: qHTS assay to identify small molecule agonists of the thyroid receptor (TR) signaling pathway (AID 743066; calls by dose curve)
[15] = qHTS assay to identify small molecule antagonists of the estrogen receptor alpha (ER-alpha) signaling pathway - cell viability counter screen (AID 743074; calls by dose curve;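 note: HEK293 cells carrying ER-alpha-UAS-bla reporter stimulated with 17beta-estradiol; nearly all actives have a fitted effect of over 45% in size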; note: potency is the fitted concentration of half-maximal effect)
Aromatase (Homo sapiens) = Aromatase (Homo sapiens) (UniProt P11511); test: qHTS assay to identify aromatase inhibitors (AID 743083); note: nearly all actives have a fitted effect of over 55% in size; note: potency is the fitted concentration of half-maximal effect
Aromatase (Homo sapiens), sequence (P11511 whole entry, looked up): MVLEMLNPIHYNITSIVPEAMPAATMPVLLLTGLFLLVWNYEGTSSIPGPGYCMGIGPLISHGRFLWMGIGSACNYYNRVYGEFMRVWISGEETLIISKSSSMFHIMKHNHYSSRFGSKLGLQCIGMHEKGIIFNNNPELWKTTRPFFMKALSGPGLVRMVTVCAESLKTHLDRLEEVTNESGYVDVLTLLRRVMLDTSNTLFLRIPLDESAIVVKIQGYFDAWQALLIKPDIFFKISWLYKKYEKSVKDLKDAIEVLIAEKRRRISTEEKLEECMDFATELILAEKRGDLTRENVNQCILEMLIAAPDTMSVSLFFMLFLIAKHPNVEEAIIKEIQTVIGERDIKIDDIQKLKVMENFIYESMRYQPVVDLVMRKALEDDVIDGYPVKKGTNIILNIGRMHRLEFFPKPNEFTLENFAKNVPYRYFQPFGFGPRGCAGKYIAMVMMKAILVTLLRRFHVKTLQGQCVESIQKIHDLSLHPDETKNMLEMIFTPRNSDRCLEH

[16] = qHTS assay to identify aromatase inhibitors - cell viability counter screen (AID 743084);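 note: cells stimulated with testosterone during compound exposure; nearly all actives have a fitted effect of over 55% in size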; note: potency is the fitted concentration of half-maximal effect
[17] = target: Aryl hydrocarbon receptor (Homo sapiens) (UniProt P35869); test: qHTS assay to identify small molecule that activate the aryl hydrocarbon receptor (AhR) signaling pathway (AID 743085); note: nearly all actives have a fitted effect of over 15% in size; note: potency is the fitted concentration of half-maximal effect
Aryl hydrocarbon receptor (Homo sapiens), sequence (P35869 whole entry, looked up): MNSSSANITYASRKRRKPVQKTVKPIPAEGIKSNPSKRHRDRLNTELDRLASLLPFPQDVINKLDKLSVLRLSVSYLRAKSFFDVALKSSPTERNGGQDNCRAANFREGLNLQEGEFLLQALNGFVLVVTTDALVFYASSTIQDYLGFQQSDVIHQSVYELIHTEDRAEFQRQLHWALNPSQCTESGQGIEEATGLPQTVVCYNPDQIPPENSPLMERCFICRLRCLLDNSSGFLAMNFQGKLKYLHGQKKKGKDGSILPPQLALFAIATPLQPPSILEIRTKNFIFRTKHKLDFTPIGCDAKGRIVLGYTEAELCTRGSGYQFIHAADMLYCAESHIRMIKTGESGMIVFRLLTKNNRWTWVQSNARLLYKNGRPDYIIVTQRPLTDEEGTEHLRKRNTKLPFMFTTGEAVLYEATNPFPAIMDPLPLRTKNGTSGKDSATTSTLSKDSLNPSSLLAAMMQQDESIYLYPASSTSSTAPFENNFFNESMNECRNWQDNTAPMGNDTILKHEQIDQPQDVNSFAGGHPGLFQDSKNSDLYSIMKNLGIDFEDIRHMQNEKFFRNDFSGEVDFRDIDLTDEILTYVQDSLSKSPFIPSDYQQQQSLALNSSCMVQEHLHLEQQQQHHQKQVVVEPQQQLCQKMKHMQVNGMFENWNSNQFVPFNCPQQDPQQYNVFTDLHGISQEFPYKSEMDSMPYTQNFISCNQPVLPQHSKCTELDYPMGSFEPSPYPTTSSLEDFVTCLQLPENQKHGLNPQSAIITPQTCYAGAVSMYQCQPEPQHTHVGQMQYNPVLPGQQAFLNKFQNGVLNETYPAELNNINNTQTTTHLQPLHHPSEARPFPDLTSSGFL
How it was run: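 Measured in HG2L7.5c1 cells: CellTiter-Fluor signal (30 min incubation, 37C) for viability, then luciferase luminescence (30 min, room temperature). Compound contact time was 24 h at 37C, following a 5 h pre-incubation.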

[18] = qHTS assay to identify small molecule that activate the aryl hydrocarbon receptor (AhR) signaling pathway - cell viability counter screen (AID 743086); note: nearly all actives have a fitted effect of over 45% in size; note: potency is the fitted concentration of half-maximal effect
How it was run: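 HepG2-AhR-luc (HG2L7.5c1) cells, 4000/well, were preincubated 5 h at 37C, exposed to compound in qHTS format for 24 hr at 37C, then given CellTiter-Fluor for 30 min; viability was read as fluorescence in the reporter wells.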

[19] = qHTS assay to identify small molecule antagonists of the thyroid receptor (TR) signaling pathway (AID 743065); note: nearly all actives have a fitted effect of over 55% in size; note: potency is the fitted concentration of half-maximal effect
How it was run: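 GH3.TRE-Luc rat pituitary cells carrying two TR response elements driving luciferase were plated for 4 h, given compound plus 1 nM T3 (final), and incubated 23.5 h at 37 C. ONE-Glo luminescence measured reporter inhibition; CellTiter-Fluor fluorescence tracked cytotoxicity.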

Measured: Potency

C[C@]12CC[C@H](O)C[C@H]1CC[C@@H]1[C@@H]2CC[C@]2(C)[C@@H](c3ccc(=O)oc3)C[C@H]3O[C@]132
active: [2] 2.11 µM | [12] 13.3 µM | [15] 1.34 µM
not listed: [19]
inactive: all other assays above

Cc1nnc2n1-c1ccc(Cl)cc1C(c1ccccc1Cl)=NC2
not listed: [1] | [2] | [17]
inactive: all other assays above

C/C=C(\CC)C(=O)NC(N)=O
inactive: all assays above

c1csc(C2(N3CCCCC3)CCCCC2)c1
inactive: all assays above

CCNC1(c2cccs2)CCCCC1=O (centres undefined)
inactive: all assays above

Oc1cccc[c]1[Hg][Cl]
active: [2] 4.22 µM | [12] 0.473 µM | [13] 0.841 µM | [19] 0.473 µM | [15] 21.3 µM | Aromatase (Homo sapiens) 3.76 µM | [16] 5.31 µM | [18] 16.8 µM
not listed: [14]
inactive: all other assays above

O=C1CN=C(c2ccccc2)c2cc(Cl)ccc2N1
not listed: [12] | [19]
inactive: all other assays above

CC(C)[C@H]1C(=O)N2CCC[C@H]2[C@]2(O)O[C@](NC(=O)[C@@H]3C[C@@H]4c5cccc6[nH]cc(c56)C[C@H]4N(C)C3)(C(C)C)C(=O)N12
active: [12] 26.6 µM | [13] 29.8 µM | [19] 29.8 µM
not listed: [14] | [18]
inactive: all other assays above

CCN(CC)C(=O)N[C@H]1C[C@@H]2c3cccc4[nH]cc(c34)C[C@H]2N(C)C1
not listed: [12] | [17] | [19]
inactive: all other assays above

CCN1C[C@]2(COC)[C@H](O)C[C@H](OC)[C@@]34[C@@H]5C[C@@]6(O)[C@H](OC(=O)c7ccccc7)[C@@H]5[C@@](OC(C)=O)([C@@H]([C@H](OC)[C@H]23)[C@@H]14)[C@@H](O)[C@@H]6OC
not listed: [5]
inactive: all other assays above

CCC1(c2ccccc2)C(=O)NC(=O)N(C(=O)c2ccccc2)C1=O (centres undefined)
not listed: [5] | [12] | [19]
inactive: all other assays above

Oc1ccc2c3c1O[C@H]1[C@@H](O)CC[C@@]4(O)[C@@H](C2)N(CC2CCC2)CC[C@]314
inactive: all assays above

Oc1ccc2c3c1O[C@H]1[C@@H](O)C=C[C@H]4[C@H](C2)NCC[C@@]341
not listed: [13] | [15]
inactive: all other assays above

CCC1C(C)=NN=C(c2ccc(OC)c(OC)c2)c2cc(OC)c(OC)cc21 (centres undefined)
not listed: [1]
inactive: all other assays above

C[C@]12CC[C@@H]3c4ccc(OC(=O)N(CCCl)CCCl)cc4CC[C@H]3[C@@H]1CC[C@@H]2OP(=O)(O)O
not listed: [13] | [14] | [19]
inactive: all other assays above

Clc1ccc(C(Cn2ccnc2)OCc2csc3c(Cl)cccc23)c(Cl)c1 (centres undefined)
active: Aromatase (Homo sapiens) 4.03 µM
not listed: [5] | [12] | [13] | [14] | [19]
inactive: all other assays above

O=C(NC(=O)c1c(F)cccc1F)Nc1ccc(Cl)c(Oc2ncc(C(F)(F)F)cc2Cl)c1
not listed: [5] | [12] | [13]
inactive: all other assays above

C[C@@H](Cc1ccccc1)NCCC(c1ccccc1)c1ccccc1
active: [12] 7.17 µM | [13] 11.4 µM
not listed: [5] | [14] | [18] | [19]
inactive: all other assays above

CCC/C=C/C=C/C(=O)O[C@H]1/C(=C/C(=O)OC)C[C@H]2C[C@H]([C@@H](C)O)OC(=O)C[C@H](O)C[C@@H]3C[C@H](OC(C)=O)C(C)(C)[C@](O)(C[C@@H]4C/C(=C/C(=O)OC)C[C@H](/C=C/C(C)(C)[C@]1(O)O2)O4)O3
active: [1] 0.0047 µM | [12] 0.0042 µM | [13] 10.6 µM | [19] 9.44 µM
not listed: [15]
inactive: all other assays above

Cc1cc(C)cc(C(=O)OC2C[C@H]3CC[C@@H](C2)N3C)c1 (some centres undefined)
active: [12] 5.31 µM | [19] 18.8 µM
not listed: [13] | [17] | [18]
inactive: all other assays above

O=C1Nc2ccc(Cl)cc2C(c2ccccc2Cl)=NC1O (centres undefined)
not listed: [5]
inactive: all other assays above

CN1C(=O)CC(=O)N(c2ccccc2)c2cc(Cl)ccc21
not listed: [5]
inactive: all other assays above

CN(C)CCCCCCN(C)C (tested in a mixture with another compound)
not listed: [1] | [15]
inactive: all other assays above

CN[C@@H](C)Cc1ccccc1
not listed: [17]
inactive: all other assays above

O=C1C=C2C=C[C@@H]3C[C@@]2(O1)[C@H]1CCCCN31
active: [1] 6.68 µM | [2] 18.8 µM | [12] 5.96 µM | [13] 11.9 µM | [19] 6.68 µM | Aromatase (Homo sapiens) 13.3 µM | [16] 23.7 µM | [18] 15 µM
inactive: all other assays above

c1ccc(C2(N3CCCC3)CCCCC2)cc1
active: [12] 7.5 µM | [13] 16.8 µM | [19] 13.3 µM | [17] 26.6 µM
not listed: [2] | [5] | [14]
inactive: all other assays above
